Test results published in paper PMC5540273 (PLoS ONE, 2017).

Key:
Details in all cases: concentration: 1 μM, replicates: in singlicate; n = 1
[1] = test system: STK16
[2] = test system: STK33
[3] = test system: STK35
[4] = test system: STK36
[5] = test system: STK39
[6] = test system: SYK
[7] = test system: SgK110
[8] = test system: T1, TAK1
T1 construct: gene MAP3K7

[9] = test system: TAOK1
[10] = test system: TAOK2
[11] = test system: TAOK3
[12] = test system: TBK1
[13] = test system: TEC
[14] = test system: TESK1
[15] = test system: TGFBR1
[16] = test system: TGFBR2
[17] = test system: TIE1
[18] = test system: T2, TIE2
T2 construct: gene TEK

[19] = test system: TLK1
[20] = test system: TLK2
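Note: KINOMEscan kinase panel screen.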

Row | Compound | %Inh [1] | %Inh [2] | %Inh [3] | %Inh [4] | %Inh [5] | %Inh [6] | %Inh [7] | %Inh [8] | %Inh [9] | %Inh [10] | %Inh [11] | %Inh [12] | %Inh [13] | %Inh [14] | %Inh [15] | %Inh [16] | %Inh [17] | %Inh [18] | %Inh [19] | %Inh [20]
1 | Cc1cc(-c2ccc3c(c2)CC[C@@H](N[C@@H](C)c2ccccc2)C3)cnc1N.Cl [GW412617] | 22% | 7% | 10% | 0% | 1% | 35% | 0% | 42% | 14% | 0% | 14% | 11% | 1% | 11% | 0% | 20% | 35% | 0% | 4% | 0%
2 | COc1cc2nccc(Nc3ccc(NC(=O)c4ccc(C)cc4)c(O)c3)c2cc1OC.Cl [GW440132] | 0% | 7% | 0% | 0% | 0% | 38% | 0% | 0% | 0% | 0% | 0% | 0% | 3% | 25% | 0% | 0% | 6% | 0% | 0% | 0%
3 | Cc1c(O)cccc1Nc1ccnc2ccc(C(F)(F)F)cc12.Cl [GW466413] | 0% | 0% | 0% | 0% | 3% | 0% | 0% | 0% | 0% | 0% | 0% | 0% | 0% | 10% | 2% | 8% | 12% | 0% | 14% | 0%
4 | O=C(Nc1ccc2c(c1)OCO2)NC1CCN(c2ccnc(Nc3ccc(F)cc3)n2)C1 (stereo not shown) [GSK1379724] | 30% | 0% | 0% | 0% | 10% | 16% | 14% | 0% | 0% | 0% | 0% | 0% | 7% | 32% | 28% | 0% | 0% | 0% | 0% | 0%
5 | Cc1ccc(NC(=O)Nc2cc(C(C)(C)C)nn2-c2ccccc2)cc1 [GSK1014915] | 0% | 0% | 0% | 0% | 2% | 28% | 0% | 0% | 0% | 0% | 0% | 0% | 11% | 13% | 18% | 1% | 9% | 0% | 2% | 0%
6 | CC1=C(C(=O)Nc2cc3cn[nH]c3cc2F)C(c2ccc(C(F)(F)F)cc2)CC(=O)N1 (stereo not shown) [GSK429286] | 14% | 0% | 0% | 0% | 20% | 4% | 0% | 0% | 0% | 0% | 0% | 4% | 18% | 30% | 0% | 0% | 12% | 0% | 10% | 0%
7 | Cn1cncc1-c1ccc2ncnc(Nc3ccc(OCc4ccccc4)cc3)c2c1 [GW320571] | 5% | 20% | 10% | 0% | 7% | 0% | 0% | 0% | 0% | 0% | 0% | 0% | 6% | 11% | 5% | 29% | 30% | 0% | 4% | 0%
8 | Cn1ccc2ncnc(Oc3cccc(C(=O)Nc4ccccc4)c3)c21 | 0% | 7% | 0% | 0% | 0% | 2% | 0% | 13% | 0% | 0% | 0% | 0% | 11% | 0% | 8% | 0% | 0% | 0% | 5% | 7%
9 | O=c1cc(N2CCOCC2)nc2n(Cc3cccc(Cl)c3Cl)ccn12 [GSK2286295] | 5% | 0% | 0% | 43% | 0% | 32% | 0% | 5% | 0% | 0% | 0% | 19% | 0% | 1% | 0% | 0% | 0% | 0% | 0% | 0%
10 | Cc1ccc(C(=O)Nc2ccc(Nc3ccnc4cc(-c5ccccn5)ccc34)cc2O)cc1.Cl [GW440146] | 22% | 0% | 0% | 0% | 0% | 21% | 0% | 0% | 0% | 0% | 0% | 0% | 13% | 13% | 3% | 26% | 19% | 0% | 0% | 0%
11 | Cc1nnc(-c2ccc3occ(-c4ccc(S(C)=O)cc4)c3c2)[nH]1 (stereo not shown) | 11% | 0% | 22% | 3% | 0% | 0% | 0% | 7% | 0% | 0% | 0% | 0% | 13% | 2% | 10% | 0% | 0% | 5% | 14% | 0%
